Screening results: PubChem, National Center for Advancing Translational Sciences (NCATS)
Only some compounds are listed: those with a hit (about 19% of all), similar ones and a draw of the others.
TDP1 cell noCPT: qHTS for Inhibitors of human tyrosyl-DNA phosphodiesterase 1 (TDP1): qHTS in cells in absence of CPT | DT40 Tdp1-/- hTDP1 cells, no CPT, ATP luminescence, 48 h | Potency, µM (titrated, usually from 46.2 µM), without a hit: top-dose activity change, negative = growth inhibition, actives largely listed as inhibitors | 420,000 tested, 15% active; note: potency is the fitted concentration of half-maximal effect; nearly all actives have a fitted effect of over 55% in size
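Seeded 400 DT40-hTDP1 cells/well (vehicle DMSO, no 20 nM CPT); pinned compounds; ≥48 hr at 37 °C; CellTiter-Glo luminescence as viability measure.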
uPA generation: cell surface uPA generation inhibition; cell surface uPA generation assay, qHTS; Potency, µM (top dose mostly 38.3 µM), without a hit: top-dose activity change, negative = inhibition, most hits filed as inhibitors; 330,000 tested, 0.31% active; AID 540303; active = well fitted inhibition curve with a large enough effect; inconclusive = small, poorly fitted or top-dose-only effect; inactive = no such curve, though single readings can be large or run the other way; tested in mouse RAW 264.7 cells; note: potency is the fitted concentration of half-maximal effect; nearly all actives have a fitted effect of over 55% in size
HT1080-NT tox: kills 2HG-producing HT-1080-NT fibrosarcoma cells; Potency, µM (top dose mostly 46.1 µM), inactives show at the highest dose activity, negative = less viability, usual class: cytotoxic; AID 686970; HT-1080-NT fibrosarcoma viability, CellTiter-Glo ATP luminescence, 48 h; 360,000 tested, 1.6% active;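 note: NT is the 2HG producing partner of a matched IDH1 knockdown line; potency is the fitted concentration of half-maximal effect; 0% = DMSO-treated cells and -100% = media-only wells without cells; nearly all actives have a fitted effect of over 55% in size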
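Toxicity toward the 2HG-producing NT line was scored as %Activity, normalised to DMSO and no-cell wells, from CellTiter-Glo luminescence after 48 hours' treatment.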
HT1080 IDH1KD tx: toxicity to HT-1080 IDH1 knockdown cells (counter line); HT-1080 IDH1 knockdown viability, ATP luminescence, 48 h; Potency, µM (top dose mostly 46.1 µM), for inactives: at the highest dose activity, negative = toxicity, actives largely listed as cytotoxic; 360,000 tested, 2% active;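 note: potency is the fitted concentration of half-maximal effect; 0% = DMSO wells and -100% = cell-free medium wells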
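Assay cells: HT-1080 with IDH1 knockdown, 750 per well, RPMI/5% FBS. Exposure: 48 h at 37 °C following 2 h pre-incubation. Read: CellTiter-Glo luminescence; fitted concentration-response, curve class assigned.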
TDP1 cell CPT: DT40-hTDP1 cell growth loss with CPT; chicken DT40 Tdp1-/-;hTDP1 cells + 20 nM CPT, ATP luminescence, 48 h; Potency, µM (titrated, usually from 46.2 µM), inactives show at the highest dose activity change, negative = growth inhibition, usual class: inhibitors; 420,000 tested, 12% active; AID 686979; note: potency is the fitted concentration of half-maximal effect; nearly all actives have a fitted effect of over 55% in size
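Chicken DT40 Tdp1-/- cells stably complemented with human TDP1 were seeded at 400 cells/well in medium containing 20 nM camptothecin, exposed to pin-transferred compounds, and grown at 37 °C for at least 48 hr. Viability was read as ATP luminescence.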
IL1B secr inh: blocks inflammasome-driven IL-1 beta release; 360,000 tested, 4.7% active; AID 743279; activity change, % at 57.5 µM; THP-1 LPS/ATP IL-1B secretion, AlphaLISA, 16 h; stronger effect = lower value; in the data active = activity change below about -50%; inconclusive = mostly about -30% to -49%
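THP-1 cells pretreated 1 hr with compounds (up to 57.5 uM final), then stimulated with LPS (250 ng/mL final) plus ATP (1.25 mM final); secreted IL-1B measured by AlphaLISA after 16 hr, decreased signal indicating inhibition.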
Active calls of the source: *; i = inactive; ? = inconclusive; . = not tested or not shown. Unless noted, calls come from the whole dose curve; as a rule, active = well fitted curve in the direction sought with a large enough effect; inconclusive = small, poorly fitted or top-dose-only effect, or another doubt; inactive = no such curve, though single readings can be large; an effect the other way counts as inactive or inconclusive. Unless noted, % is set by controls: 0 for no effect and ±100 for the full control effect.

SMILES	TDP1 cell noCPT	uPA generation	HT1080-NT tox	HT1080 IDH1KD tx	TDP1 cell CPT	IL1B secr inh
CCOC(=O)N1CCN(CC(=O)Nc2c(C(=O)OC)[nH]c3ccccc23)CC1	?	-22.4%	9.5%	-9.0%	?	16.9
O=C(Nc1ccccc1Oc1cccnc1)C1CCCN(C/C=C/c2ccc(F)cc2)C1 (stereo not drawn)	?	-22.0%	-2.0%	-22.9%	?	-59.0*
CN(C)Cc1csc(Nc2ccc(C(F)(F)F)cn2)n1	-83.7%	.	?	-29.6%	25.9µM*	-3.9
COc1ccc(F)cc1C(=O)C1CCCN(C(=O)c2cccc(N(C)C)c2)C1 (stereo not drawn)	?	9.7%	-1.8%	0.2%	?	10.1
COc1ccc(NC(=O)c2sc(Cl)nc2-c2ccccc2)cc1	?	-5.4%	-4.9%	-6.2%	?	0.1
CC(C)c1nc2oc3c(=O)[nH]cnc3c2c2c1COC(C)(C)C2	9.0%	-3.0%	4.8%	-1.0%	-4.8%	3.9
CC(C)(C)NC(=S)N1CCC2CC1c1cc(-c3ccc4c(c3)OCO4)ccc12 (stereo not drawn)	?	.	13.3%	4.7%	?	-1.7
NC(=O)c1ccsc1NC(=O)c1ccc(N2CCCC2=O)cc1	?	?	-22.8%	-18.9%	?	-56.3*
COc1cccc(-c2nccc(-n3ccnc3)n2)c1	?	.	.	.	9.0%	.
Cn1nccc1C(=O)Nc1cc(Cl)ccc1Cl	-1.1%	-21.7%	24.1%	12.5%	-12.6%	?
Cc1ccc(CNC(=O)NC23CC4CC(CC(C4)C2)C3)cc1	?	8.5%	-0.4%	15.9%	23.1µM*	-12.1
COc1ccc(OCC(=O)NC2CCSc3ccccc32)cc1 (stereo not drawn)	?	2.0%	-4.8%	-12.7%	-20.7%	-7.1
S=C(NCCOCCOCCNC(=S)Nc1ccccc1)Nc1ccccc1	1.9%	-3.9%	-13.8%	-12.3%	-0.5%	0.0
Cc1c(C(=O)O)sc2[nH]c(=O)n(Cc3ccccc3)c(=O)c12	0.3%	0.7%	4.2%	0.8%	1.1%	49.4
c1ccc2c(-c3[nH]ncc3CNCCCn3ncc4ccccc43)cccc2c1	11.6µM*	1.5%	?	?	18.4µM*	?
O=C(Nc1ccc(Cl)cc1)C1C2C=CC3(O2)C1C(=O)N(CCN1CCCCC1)C3C(=O)NC1CCCCC1 (stereo not drawn)	6.1%	-2.7%	-29.6%	-26.6%	11.9%	?
Cc1ccc(/C=N/Nc2nc(N3CCCCC3)nc(N3CCCCC3)n2)o1	?	0.6%	-1.2%	1.0%	1.0%	-28.6
Cc1cccc(Nc2nc(-c3ccccc3)c(C(=O)Nc3cccnc3)s2)c1	?	9.3%	?	?	?	-60.9*
CCOC(=O)c1c(-c2ccccc2)oc2ccc(OC(C)=O)cc12	-13.2%	-3.7%	?	0.0%	6.0%	-8.2
N#C/C(=C\c1cccc(O)c1)C(=O)Nc1ccc2c(c1)OCCO2	-26.6%	?	9.7%	9.1%	?	0.0
CN(C)c1ccc(Cc2cc3c(O)ccc(O)c3cc(Cc3ccc(N(C)C)cc3)c2=O)cc1	4.11µM*	2.8%	-1.1%	?	3.66µM*	-112.6*
Cc1[nH]c(=O)[nH]c(=O)c1S(=O)(=O)Nc1ccc(F)cc1Cl	-11.1%	3.4%	14.0%	-1.6%	2.6%	-22.5
C[N+]1(CC(=O)c2c3ccccc3cc3ccccc23)CCOCC1	10µM*	.	.	.	15.8µM*	.
Cc1ccc(C(=O)N2c3ccccc3Sc3ccccc32)cc1	7.4%	.	1.0%	4.6%	-2.1%	36.1
COc1ccc(C(=O)NCc2nnc(SCC(=O)Nc3nc4ccccc4s3)o2)cc1	?	1.0%	?	0.4%	29.1µM*	12.0
SMILES	TDP1 cell noCPT	uPA generation	HT1080-NT tox	HT1080 IDH1KD tx	TDP1 cell CPT	IL1B secr inh
Cc1cnc(-n2ncc(C(=O)N[C@H]3CCCCNC3=O)c2C2CC2)nc1-c1cccs1	-17.9%	.	.	.	-22.0%	.
CC(C)C(=O)NC(c1cccs1)c1cc([N+](=O)[O-])c2cccnc2c1O (stereo not drawn)	?	1.1%	?	7.31µM*	?	-12.5
OCC1CCCCN1CCNCc1cn[nH]c1-c1cccc2ccccc12 (stereo not drawn)	16.3%	0.4%	-2.0%	6.5%	-11.8%	?
Cc1ccc(CNC(=O)c2ccc([N+](=O)[O-])o2)cc1	?	-9.4%	?	?	16.4µM*	?
CCn1c(SCC(=O)Nc2cc(OC)ccc2OC)nc2c(c1=O)SCC2	25.9µM*	11.4%	-8.2%	-18.7%	?	-1.0
CC(=O)c1ccccc1C(=O)N1CCCC(CCC(=O)N2CCN(c3ccccn3)CC2)C1 (stereo not drawn)	-27.6%	-2.9%	-2.2%	-2.9%	-12.7%	i
COc1cc(C(=O)Oc2c(CN3CCOCC3)cc(Cl)c3cccnc23)cc(OC)c1OC	5.17µM*	?	?	?	2.59µM*	32.5
CCOc1ccc(C(=O)c2cn(CC(=O)Nc3cc(OC)ccc3OC)c3cc(OC)c(OC)cc3c2=O)cc1	16.4µM*	.	.	.	23.1µM*	.
CC(=O)N1CCN(c2nc3c(F)cc(F)cc3s2)CC1	-24.2%	.	.	.	-22.0%	.
O=c1[nH]c(SCc2ccccc2Cl)nc2c1CCC2	29.1µM*	3.1%	-1.4%	1.6%	?	10.4
Cc1sc2c(c1C)c(=O)n(CCc1ccccc1)c(=O)n2Cc1ccc(C(C)(C)C)cc1	-13.4%	.	.	.	5.7%	.
COc1ccc(-c2ccc(N(C)C)cc2)cc1[C@H]1[C@H]2C=CC[C@@H](C)[C@@H]2C(=O)N1Cc1ccccc1	8.2µM*	5.6%	9.9%	7.7%	11.6µM*	9.7
CCCCNc1nc(Oc2ccc(OCC(N)=O)nn2)nc(N2CCOCC2)n1	2.3%	.	.	.	2.7%	.
O=C(COc1ccccc1[N+](=O)[O-])N/N=C/c1cccs1	-18.7%	1.6%	22.6%	23.2%	1.0%	-3.7
